Test results: article PMC4336329 (PLoS ONE, 2015)
The whole screen tested about 310,000 compounds, of which about 2,200 (0.71%) showed an effect of 50% or more. The effect is printed as a negative number. The full list was thinned out, with strong results kept by preference.

target: human ether-à-go-go-related gene (hERG) potassium channel (human, UniProt Q12809); assay: primary screen, population patch clamp on CHO cells stably expressing hERG; higher = less effect of the substance
Sequence (Q12809 whole entry, looked up): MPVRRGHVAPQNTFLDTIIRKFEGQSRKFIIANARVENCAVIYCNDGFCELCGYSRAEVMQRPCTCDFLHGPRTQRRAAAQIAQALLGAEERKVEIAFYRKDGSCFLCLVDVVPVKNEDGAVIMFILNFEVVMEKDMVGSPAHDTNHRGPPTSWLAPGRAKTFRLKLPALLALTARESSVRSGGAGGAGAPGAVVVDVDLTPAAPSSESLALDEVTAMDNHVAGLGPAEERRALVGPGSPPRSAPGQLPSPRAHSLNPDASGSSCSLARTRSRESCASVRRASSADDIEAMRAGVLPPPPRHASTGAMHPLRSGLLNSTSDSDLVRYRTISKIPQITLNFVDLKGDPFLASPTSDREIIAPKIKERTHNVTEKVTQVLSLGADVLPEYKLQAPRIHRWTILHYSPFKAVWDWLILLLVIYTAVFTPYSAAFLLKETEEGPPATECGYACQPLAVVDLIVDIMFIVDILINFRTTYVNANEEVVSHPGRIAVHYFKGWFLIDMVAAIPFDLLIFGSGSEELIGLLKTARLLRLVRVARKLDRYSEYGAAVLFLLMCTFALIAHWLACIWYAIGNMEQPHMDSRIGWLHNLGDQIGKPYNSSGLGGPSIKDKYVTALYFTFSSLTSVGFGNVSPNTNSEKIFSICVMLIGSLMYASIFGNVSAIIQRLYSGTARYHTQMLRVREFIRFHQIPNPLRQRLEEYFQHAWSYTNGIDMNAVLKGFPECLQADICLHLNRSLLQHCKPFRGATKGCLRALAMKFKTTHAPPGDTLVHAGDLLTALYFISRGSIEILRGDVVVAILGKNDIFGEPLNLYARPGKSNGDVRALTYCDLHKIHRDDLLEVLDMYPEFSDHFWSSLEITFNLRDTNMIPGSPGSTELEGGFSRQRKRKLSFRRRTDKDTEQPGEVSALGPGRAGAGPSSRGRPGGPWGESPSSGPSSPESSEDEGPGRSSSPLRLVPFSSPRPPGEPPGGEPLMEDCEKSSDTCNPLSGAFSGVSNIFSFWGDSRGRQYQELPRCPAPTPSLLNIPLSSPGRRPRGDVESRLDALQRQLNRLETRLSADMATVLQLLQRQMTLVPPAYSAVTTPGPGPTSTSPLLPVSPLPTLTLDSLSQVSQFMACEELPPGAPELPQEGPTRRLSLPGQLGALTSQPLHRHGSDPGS

SMILES	hERG current change (%, negative = inhibition) at 1uM
Cc1ccc(C(=O)c2c3ccc([N+](=O)[O-])cc3[n+]([O-])n2CCC[NH3+])cc1.O=C([O-])C(F)(F)F	-14.7%
CCN1CCN(CCc2nc3cc(NC(=O)COc4ccc(Cl)cc4)ccc3n2C)CC1	-26.8%
Cc1ccc2nc(SC(C)C(=O)NC3CCCc4ccccc43)[nH]c2c1 (centres unmarked)	11.6%
CC(C)CNS(=O)(=O)c1ccc(CCC(=O)N2CCN(c3ccc(F)cc3)CC2)cc1	-9.44%
O=C(NC1CCCCC1)N1CCC(c2nc3ccc(Cl)cc3[nH]2)CC1	6.29%
COc1ccc(/C=C/c2cc(-c3ccc(C)cc3)o[n+]2C)cc1.F[B-](F)(F)F	-76.5%
COc1ccc(OC)c(C(=O)c2coc3ccc(O)c(CN4CCOCC4)c23)c1	-6.28%
CCn1cc(CN(C)C(=O)/C=C/c2ccc([N+](=O)[O-])cc2)c(C)n1	-35.3%
Cn1c(N)c(C(=O)COc2ccc(Cl)cc2Cl)c(=O)n(C)c1=O	12.3%
CCOc1nc(S(=O)(=O)c2ccc(C)cc2)c(Cl)s1	7.74%
O=C(NCCc1ccccc1)/C(=C\c1ccccc1)NC(=O)c1ccco1	9.3%
Cc1ccc(S(=O)(=O)N2CCCCC2)cc1C(=O)N(CCc1ccccc1)Cc1ccccc1	12.2%
COc1ccc(OC)c(N/C(N)=N/c2nc(C)cc(C)n2)c1	-26.5%
NC(=O)c1nsc(C(=O)N(c2ccc(Cl)cc2)C(C(=O)NCC2CCCO2)c2cccs2)c1N (centres unmarked)	10.7%
O=C1CCN(CCc2ccccc2)CCN1[C@H](COc1ccccc1)c1ccccc1	-82.8%
C=CCS/C(N)=N\N=C\c1c(O)ccc2ccccc12	13.3%
Cc1ccccc1NS(=O)(=O)c1ccc(OCC(=O)NCc2ccccn2)cc1	3.12%
O=C(NCc1cccs1)c1cc(S(=O)(=O)N2CCOCC2)c(Cl)cc1Cl	-78.4%
O=C(COC(=O)CCCOc1ccc(Cl)cc1Cl)NCc1ccccc1	1.55%
Cc1ccccc1OCC(=O)OCC(=O)c1ccc[nH]1	10.2%
Cc1cccc(CN2CCN(Cc3ccc(-n4cccn4)cc3)CC2CCO)n1 (centres unmarked)	-1.6%
O=C(NCC1CCN(Cc2ccccc2Cl)CC1)Nc1cccc(Cl)c1	-62.3%
CCc1nnc(NC(=O)c2ccc(-c3ccccc3F)o2)s1	11.7%

SMILES	hERG current change (%, negative = inhibition) at 1uM
Cc1c(NC(=S)N2CCN(c3cccc(Cl)c3)CC2)c(=O)n(-c2ccccc2)n1C	9.46%
OC(CNCCc1ccc(Cl)cc1)COc1cc(Cl)ccc1Cl (centres unmarked)	2.52%
Cc1nn(CC(=O)Nc2ccc(N3CCOCC3)cc2)c(C)c1Cl	19.7%
COc1ccc2[nH]cc(C(=O)CN(C)C)c2c1	11.4%
COc1cccc(NC(=O)C2CCCO2)c1 (centres unmarked)	11.7%
C/C(=N\OCC(=O)Nc1ccc(OC(F)(F)F)cc1)c1ccc2c(c1)OCCO2	6.61%
O=C(CCCc1ccccc1)N1CCN(C2CCCCC2)CC1	-23.6%
Cc1ccc(N2CCN(c3ncccc3[N+](=O)[O-])CC2)c(C)c1	17.2%
CCCn1c(N)c(C(=O)CSc2nnc3n2CCCCC3)c(=O)[nH]c1=O	4.02%
Nc1ccc(Sc2ccccc2Cl)nc1	0.8%
CCOC(=O)C1(CCOc2ccccc2)CCN(C(=O)c2ccc(-n3cccn3)cc2)CC1	-85.6%
COc1ccc(C2=NOC(C(=O)N3CCN(C(=O)c4ccco4)CC3)C2)cc1OC (centres unmarked)	15.8%
CCOc1ccc(N=C2Sc3nc4ccc(C)cc4cc3CN2CCOC)cc1	16.5%
O=C1N(c2ccc(Cl)cc2)C(c2cccnc2)N2CCCN12 (centres unmarked)	6.95%
Cc1ccc(C(=O)N/C(=C/c2ccc(-c3ccc(Br)cc3)o2)C(=O)NC2CCS(=O)(=O)C2)cc1 (centres unmarked)	3.65%
O=C(O)CCn1c2c(c3ccccc31)CCCC2	19.5%
COc1ccc(NC(=S)N(CCc2ccc(OC)c(OC)c2)Cc2ccccn2)cc1	0.952%
Cc1ccc2nc(N(CCN(C)C)C(=O)C3=COCCO3)sc2c1.Cl	-5.32%
N=c1c(C(=O)NCC2CCCO2)cc2c(=O)n3ccccc3nc2n1C1CCCC1 (centres unmarked)	-72.2%
O=C(Nc1cccc(F)c1)NC1CC2CCCC(C1)N2C1CC1 (centres unmarked)	4.85%
COCCCn1c(SCC(=O)Nc2cccc(C)n2)nnc1-c1ccco1	-20.6%
CCOC(=O)/C=C1\SCC(=O)N1CC(=O)Nc1ccc(OC)c(OC)c1	12.2%
CCNc1nc(N)nc(Oc2ccc(OCCOc3ccccc3)nn2)n1	8.36%

SMILES	hERG current change (%, negative = inhibition) at 1uM
COc1nc(Nc2ccc([N+](=O)[O-])cc2)nc(NC2CCCCC2)n1	11.2%
Cc1cc(C)nc(SCc2ccc([N+](=O)[O-])cc2)n1	6.29%
O=C(NCc1ccccc1)c1cnc(-c2ccccn2)nc1C(F)(F)F	9.39%
CN1CCN(C(=O)c2cc3ccccc3oc2=O)CC1	8.34%
c1ccc(CSc2nnc(-c3ccco3)n2Cc2ccccc2)cc1	-6.43%
COc1cc(CN2CCN(c3ccccc3C)CC2)cc([N+](=O)[O-])c1O	7.17%
COc1ccc(CCN(C)Cc2ccc(OCc3ccccc3)c(OC)c2)cc1OC	-42.9%
CCN(CC)CCCN(C(=O)Cn1nnc(-c2ccc(OC)c(OC)c2)n1)C(C(=O)NC(C)(C)C)c1ccc(F)cc1 (centres unmarked)	-25.2%
COc1ccccc1Nc1nc(N)nc(CN2CCC(Cc3ccccc3)CC2)n1	-95.7%
CCCn1c(N2CCN(C(=O)/C=C/C(=O)O)CC2)nc2ccccc21	14.7%
CCOc1ccc(CN2CCN(Cc3cccc4nonc34)CC2CCO)cc1 (centres unmarked)	-84.6%
COc1ccc(C)cc1NC(=O)C(OC(=O)CNC(=O)c1ccc(Br)cc1)c1ccccc1 (centres unmarked)	11.1%
CCOC(=O)CSc1nc2ccccc2c(=O)n1Cc1ccco1	0.785%
COc1ccc(/C=C/CN2CCN(Cc3ccccc3)C(CCO)C2)cc1 (centres unmarked)	-28.9%
Cc1ccc(Cl)cc1S(=O)(=O)N1CCC(C(=O)NC2CCN(Cc3ccccc3)CC2)CC1	-66.1%
CCOc1ccc(CN(C)CC(=O)NCc2ccccc2Cl)cc1	-73.6%
CCC1C(=O)C(C)(C)C(=O)OC1c1ccc([N+](=O)[O-])cc1 (centres unmarked)	9.82%
COc1ccccc1NC(=O)N1CCN(c2ccc3nnc(-c4ccc(F)cc4)n3n2)CC1	13.5%
COc1ccccc1CCNC(=O)C1CCN(c2nnc(C)c3c(C)n(-c4ccc(C)cc4)nc23)CC1	14.7%
CC1CCc2c(sc3c2C2=NS(=O)(=O)CCN2C=N3)C1 (centres unmarked)	15%
CCC1(CC)NC(=O)N(CC(=O)OCC(=O)Nc2ccc(C(F)(F)F)cc2)C1=O	2.71%
Cc1cccc2cc(-c3nc4c(C)cccn4c3NCc3ccco3)c(=O)[nH]c12	2.58%
Cc1nc2sccn2c(=O)c1S(=O)(=O)NCc1ccccc1	9.92%

SMILES	hERG current change (%, negative = inhibition) at 1uM
COc1ccc(-n2cc(CNC3CCOCC3)c(-c3cccc(F)c3)n2)cc1	-1.28%
CCOC(=O)c1sc2nc[nH]c(=O)c2c1C	12.6%
CCOc1ccc(CN2CCN(Cc3cccc4c3OCO4)CC2CCO)cc1 (centres unmarked)	-64.9%
COc1ccc(Cc2noc(CN3CCCC(C(=O)c4cccs4)C3)n2)cc1OC (centres unmarked)	9.47%
Cc1ccc(C(O)CN2C3=NCCCN3c3ccccc32)cc1.Cl (centres unmarked)	-51.4%
COCCOc1nc2ccccc2nc1C	6.8%
O=C(CSc1nc2c(sc3ccccc32)c(=O)n1CCCN1CCCC1)NCc1ccco1	-70.1%
O=C(C1=NN[C@@H]2C(=O)N(c3cccc(F)c3)C(=O)[C@H]12)c1ccc2ccccc2n1	6.85%
Cc1ccc2nc(-c3ccc4c(c3)OCCO4)cn2c1	15.7%
NC(=O)c1ncn([C@@H]2O[C@H](CO)[C@@H](O)[C@H]2O)n1	25.8%
O=C(CN1CCN(Cc2ccccc2)CC1)Nc1ccc(Cl)cn1	-70%
CCC(C)(C)NC(=O)C(c1ccc(OC)cc1)N(Cc1ccco1)C(=O)CCC(=O)Nc1cc(C)on1 (centres unmarked)	4.86%
O=C1NC(=O)C(CCc2ccncc2)(CCc2ccncc2)C(=O)N1CCc1ccc(F)cc1	-77.1%
COC(=O)c1sccc1-n1cccc1C(=O)C(=O)N1CCOCC1	-87.6%
Cl.c1ccc(CN2CCN(c3nc(NCc4ccco4)c4ccccc4n3)CC2)cc1	-54.5%
Br.COC(=O)CN1C2=NCCCN2c2ccccc21	-3.47%
COc1ccc(C(=O)C2CCCN(Cc3nc4ccccc4nc3C)C2)cc1OC (centres unmarked)	-83.3%
CC(C)CN1CCC(=O)N([C@H](CSc2ccc(Br)cc2)c2ccccc2)CC1	-21.5%
CN(C)CCN(C(=O)C1=COCCO1)c1nc2ccc(Cl)cc2s1.Cl	-62.4%
CCOC(=O)Cn1nnc(-c2cccc(OC)c2)n1	9.82%
